Values joined by “and” are separate entries in the source; they are usually repeats but may differ in a detail not shown here. Identical values can stand only once. Like-named read-outs stand apart in the source and are kept apart here.
How the values were obtained:
AAK1 = conditions: n = 1
ABL1-nonphosphorylated = conditions: concentration: 1 μM, replicates: in singlicate; n = 1
ABL1-phosphorylated = conditions: concentration: 1 μM, replicates: in singlicate; n = 1
ABL2 = conditions: n = 1
ACVR1B = conditions: concentration: 1 μM, replicates: in singlicate; n = 1
ACVR1 = conditions: n = 1
ACVR2A = conditions: concentration: 1 μM, replicates: in singlicate; n = 1
[1] = concentration: 1 μM, replicates: in singlicate
[2] = concentration: 1 μM,replicates: in singlicate, 1 µM
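Further: KINOMEscan kinase panel screen.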

CC(C)(C)c1ccc(C(=O)Nc2cn3cc(-c4cccnc4)ccc3n2)cc1
%Inh (AAK1; [1]): 25%
%Inh (ABL1-nonphosphorylated): 50%
%Inh (ABL1-phosphorylated): 37%
%Inh (ABL2; [1]): 20%
%Inh (ACVR1B): 13%
%Inh (ACVR1; [1]): 21%
%Inh (ACVR2A): 0%

COc1ccccc1-c1ccc2c(NC(=O)C3CC3)n[nH]c2n1 [SB-711239]
%Inh (AAK1; [1]): 9%
%Inh (ABL1-nonphosphorylated): 0%
%Inh (ABL1-phosphorylated): 88%
%Inh (ABL2; [1]): 0%
%Inh (ACVR1B): 18%
%Inh (ACVR1; [1]): 0%
%Inh (ACVR2A): 29%

Cn1ccc2ncnc(Oc3ccc(NC(=O)Nc4ccccc4)cc3)c21
%Inh (AAK1; [1]): 0%
%Inh (ABL1-nonphosphorylated): 26%
%Inh (ABL1-phosphorylated): 0%
%Inh (ABL2; [1]): 0%
%Inh (ACVR1B): 0%
%Inh (ACVR1; [1]): 0%
%Inh (ACVR2A): 0%

O=S(=O)(c1ccc(-c2ccnc3[nH]ccc23)cc1)N1CCCC1 [GSK846226]
%Inh (AAK1; [1]): 60%
%Inh (ABL1-nonphosphorylated): 0%
%Inh (ABL1-phosphorylated): 0%
%Inh (ABL2; [1]): 0%
%Inh (ACVR1B): 0%
%Inh (ACVR1; [1]): 24%
%Inh (ACVR2A): 0%

O=C(Nc1ccccc1)Nc1cccc(Oc2ccc3nccn3n2)c1
%Inh (AAK1; [1]): 0%
%Inh (ABL1-nonphosphorylated): 89%
%Inh (ABL1-phosphorylated): 6%
%Inh (ABL2; [1]): 31%
%Inh (ACVR1B): 0%
%Inh (ACVR1; [1]): 0%
%Inh (ACVR2A): 0%

CSc1nn2c(=O)cc(N3CCOCC3)nc2n1Cc1cccc(C(F)(F)F)c1C [GSK2363608]
%Inh (AAK1; [2]): 3% and 25%
%Inh (ABL1-nonphosphorylated): 0%
%Inh (ABL1-phosphorylated): 0%
%Inh (ABL2; [2]): 5% and 17%
%Inh (ACVR1B): 0%
%Inh (ACVR1; [2]): 0% and 14%
%Inh (ACVR2A): 0%

CC1=C(C(=O)Nc2cc3cn[nH]c3cc2F)C(c2ccc(C(F)(F)F)cc2)CC(=O)N1 (stereo not drawn) [GSK429286]
%Inh (AAK1; [1]): 0%
%Inh (ABL1-nonphosphorylated): 0%
%Inh (ABL1-phosphorylated): 0%
%Inh (ABL2; [1]): 19%
%Inh (ACVR1B): 0%
%Inh (ACVR1; [1]): 0%
%Inh (ACVR2A): 83%

CN1C(=O)C(Nc2ccc(Cl)c(C(=O)O)c2)=C(c2ccc(Cl)cc2)C1=O [SB-404290]
%Inh (AAK1; [1]): 100%
%Inh (ABL1-nonphosphorylated): 21%
%Inh (ABL1-phosphorylated): 0%
%Inh (ABL2; [1]): 19%
%Inh (ACVR1B): 4%
%Inh (ACVR1; [1]): 12%
%Inh (ACVR2A): 0%

CC(=O)Nc1nc2cnc(Nc3cc(NC(=O)c4cccc(CCC#N)c4)ccc3C)nc2s1
%Inh (AAK1; [1]): 6%
%Inh (ABL1-nonphosphorylated): 94.8%
%Inh (ABL1-phosphorylated): 29%
%Inh (ABL2; [1]): 29%
%Inh (ACVR1B): 0%
%Inh (ACVR1; [1]): 0%
%Inh (ACVR2A): 0%

Cl.c1ccc(-c2n[nH]cc2-c2ccnc(-c3ccc(CN4CCOCC4)cc3)c2)nc1 [GW776245]
%Inh (AAK1; [1]): 25%
%Inh (ABL1-nonphosphorylated): 62%
%Inh (ABL1-phosphorylated): 61%
%Inh (ABL2; [1]): 0%
%Inh (ACVR1B): 80%
%Inh (ACVR1; [1]): 7%
%Inh (ACVR2A): 11%

O=C(Nc1n[nH]c2nc(-c3nccs3)c(Br)cc12)C1CC1 [SB-742251]
%Inh (AAK1; [1]): 15%
%Inh (ABL1-nonphosphorylated): 0%
%Inh (ABL1-phosphorylated): 22%
%Inh (ABL2; [1]): 7%
%Inh (ACVR1B): 0%
%Inh (ACVR1; [1]): 6%
%Inh (ACVR2A): 0%

NC(=O)c1nnc2ccccc2c1N
%Inh (AAK1; [1]): 35%
%Inh (ABL1-nonphosphorylated): 25%
%Inh (ABL1-phosphorylated): 6%
%Inh (ABL2; [1]): 65%
%Inh (ACVR1B): 0%
%Inh (ACVR1; [1]): 0%
%Inh (ACVR2A): 22%

COc1ccc(Nc2nccc(NCCNC(=O)Nc3ccccc3F)n2)cc1 [GSK1379901]
%Inh (AAK1; [1]): 80%
%Inh (ABL1-nonphosphorylated): 0%
%Inh (ABL1-phosphorylated): 1%
%Inh (ABL2; [1]): 0%
%Inh (ACVR1B): 0%
%Inh (ACVR1; [1]): 21%
%Inh (ACVR2A): 0%

Cl.NC(=O)c1cccc(Nc2nccc(Nc3ccc(Oc4cccc(Cl)c4)c(Cl)c3)n2)c1 [GW659008]
%Inh (AAK1; [1]): 14%
%Inh (ABL1-nonphosphorylated): 0%
%Inh (ABL1-phosphorylated): 0%
%Inh (ABL2; [1]): 20%
%Inh (ACVR1B): 0%
%Inh (ACVR1; [1]): 29%
%Inh (ACVR2A): 0%

Fc1cccc(COc2nnc(-c3ccc4c(c3)CCO4)o2)c1
%Inh (AAK1; [1]): 26%
%Inh (ABL1-nonphosphorylated): 25%
%Inh (ABL1-phosphorylated): 0%
%Inh (ABL2; [1]): 22%
%Inh (ACVR1B): 0%
%Inh (ACVR1; [1]): 0%
%Inh (ACVR2A): 0%

COc1cc2ncnc(Nc3ccc4nc(-c5ccccc5)[nH]c4c3)c2cc1OC.Cl [GW282450]
%Inh (AAK1; [1]): 6%
%Inh (ABL1-nonphosphorylated): 0%
%Inh (ABL1-phosphorylated): 0%
%Inh (ABL2; [1]): 5%
%Inh (ACVR1B): 0%
%Inh (ACVR1; [1]): 0%
%Inh (ACVR2A): 0%

COc1cccc(NC(=O)NC2CCN(c3ccnc(Nc4ccc(F)cc4)n3)C2)c1 (stereo not drawn) [GSK1379721]
%Inh (AAK1; [1]): 5%
%Inh (ABL1-nonphosphorylated): 0%
%Inh (ABL1-phosphorylated): 0%
%Inh (ABL2; [1]): 0%
%Inh (ACVR1B): 0%
%Inh (ACVR1; [1]): 0%
%Inh (ACVR2A): 100%

Fc1cc(Cl)ccc1Nc1ccnc2cc(-c3ccc(CN4CCCCC4)o3)ccc12 [GW560116]
%Inh (AAK1; [1]): 1%
%Inh (ABL1-nonphosphorylated): 47%
%Inh (ABL1-phosphorylated): 49%
%Inh (ABL2; [1]): 14%
%Inh (ACVR1B): 0%
%Inh (ACVR1; [1]): 5%
%Inh (ACVR2A): 0%
